# Molecular target: ZNF263
# Experiment: pooled miR-30 sensor sort-seq; sequence = guide strand
# Details: shRNA
# Note: reference of the scale not given here.
row,Sequence,sensor-assay potency score (higher = more potent)
1,TTATCAGACACCTACTTCCTCT,-0.271
2,TTTGGCTGCAGTTCCTTCGGTC,0.0507
3,TGAAGCTCGGTGACTCTCGTGC,0.166
4,TTTCAGTGCAGTCCACACCCAT,-0.797
5,TAAGGTAAACTGGACAGTCAGG,-0.825
6,TACACAGTCTTTCAGCTGCATG,-1.42
7,TTCAGTGCAGTCCACACCCATA,-1.37
8,TTGAAGCTCGGTGACTCTCGTG,-0.044
9,TTATAGGGTCTCTCTCCCGTAT,-0.848
10,TTTTATGCCAATCCTCTGCTGC,0.0855

# Molecular target: ZNF300
# Experiment: as above
# Details: shRNA
row,Sequence,sensor-assay potency score (higher = more potent)
1,TGAGTTGTGACTTCTTAGCAAA,-1.22
2,TTTTTTTCTTGAATTGCTCTTA,0.496
3,ATGAGTTCTGTCTTCCTGCTGA,0.161
4,TAAAACAAGGTCTGACTTCTGA,-0.123
5,TTGCTCTTATAACAACTCGGTA,-1.42
6,TTCCACATTCAGAACAATCATA,-0.99
7,TTAGTCTTAACATCTAATGCTT,-0.171
8,TTCTGTATGCTTAACTTGCTGT,-0.0649
9,TTACTGAATCTGATCAACCTAT,-0.267
10,TAGTCTTAACATCTAATGCTTC,-0.419

# Molecular target: ZNF322A
# Experiment: as above
# Details: shRNA
row,Sequence,sensor-assay potency score (higher = more potent)
1,TAAGACAGGAGCTTCTACCAAA,-0.88
2,TTTTTCACCAATGTGTACTGTC,0.583
3,TATGAGTCAACTAACTATGAGA,-0.783
4,TTCACCAATGTGTACTGTCTGA,-0.693
